Test results taken from the supplement of paper PMC3334620.
Whole data set: some 33,000 sequences, median “E-score (-0.5 to 0.5)” near -0.032, cut for the highest 2% near 0.36. The sample holds the highest values, similar sequences and a random draw of the others, so the mix is not that of the screen.

Biological target: T1, Sko1 (UniProt Q02100)
T1 sequence: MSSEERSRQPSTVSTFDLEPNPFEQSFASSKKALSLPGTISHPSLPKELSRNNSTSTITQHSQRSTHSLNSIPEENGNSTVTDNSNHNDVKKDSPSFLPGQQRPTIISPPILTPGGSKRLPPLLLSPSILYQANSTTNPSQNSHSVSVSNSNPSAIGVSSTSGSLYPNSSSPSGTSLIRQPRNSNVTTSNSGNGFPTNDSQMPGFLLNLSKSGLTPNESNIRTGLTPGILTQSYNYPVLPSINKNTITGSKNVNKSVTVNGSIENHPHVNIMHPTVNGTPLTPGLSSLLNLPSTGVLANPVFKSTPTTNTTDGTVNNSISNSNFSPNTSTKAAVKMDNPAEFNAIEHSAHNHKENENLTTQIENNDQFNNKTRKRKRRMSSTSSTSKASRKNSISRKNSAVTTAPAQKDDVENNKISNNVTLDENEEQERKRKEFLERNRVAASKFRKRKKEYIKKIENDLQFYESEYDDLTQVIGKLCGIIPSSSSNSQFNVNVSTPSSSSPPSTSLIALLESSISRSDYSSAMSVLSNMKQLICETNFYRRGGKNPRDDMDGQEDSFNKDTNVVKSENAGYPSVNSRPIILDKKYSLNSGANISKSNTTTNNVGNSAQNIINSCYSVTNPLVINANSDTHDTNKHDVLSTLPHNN
Assay: PBM E-score (8-mer binding enrichment) (E-score (-0.5 to 0.5)); higher = stronger / more preferred TF binding
Settings: protein concentration: 200 nM; construct: GST-full length
Summary of the method: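 Yeast transcription factors, full-length or as DNA-binding domains, were expressed with a GST tag using PURExpress in vitro transcription/translation. At about 100-200 nM they were applied to universal all-10-mer Agilent arrays, double-stranded by primer extension on fresh or once-stripped slides. Fluorescent anti-GST detected bound protein, and masliner normalised the scans. E-scores for ungapped eight-base words, pooled with reverse complements, came from the Universal PBM Analysis Suite.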

Sequence	PBM E-score
AAGAAAAG	-0.011
ACGTGGCA	0.297
TTCGTCAA	0.297
CCCGACGC	-0.148
GGGACGCA	0.0981
CAAGAAGA	-0.0303
ACGTTACA	0.359
CCGTACTC	-0.132
CGTTGCAC	0.11
AGGTACTG	-0.125
GTTCGTAA	0.355
CACGCACC	0.115
CTCCGTAC	-0.153
CCTACGTA	0.477
GCGACGTA	0.413
CTACGAAA	0.214
AGAATACG	0.304
TCGTAGCA	0.217
AAGTGGTG	-0.113
ATACGTTG	0.391
GCCTTAGC	-0.113
CCGTCACC	0.101
ATGACGCA	0.492
CACGTACA	0.389
CTGACCTC	-0.296

Sequence	PBM E-score
GGTCAGAC	-0.241
GTCCGTAA	0.00251
AAGACGGA	-0.0952
AACCCGTG	-0.216
GGTATGAC	0.183
TCCTTGCA	-0.292
CGGCATAC	-0.00615
ATTTCTTG	0.164
CCTCGTCA	0.381
ACACGCAT	0.219
AACCGCAC	0.0215
ATTACGAA	0.453
TCCCGACA	-0.139
CTCATGAC	0.285
CTTATGAC	0.374
GTACGGTA	0.207
CATGACAC	0.258
CTCGTAGC	-0.0204
GTGCGTTA	0.259
AAACGTGC	0.231
CGTGCGTA	0.382
AATGTCGG	0.0603
ACGTGCGC	0.381
ATGCACTG	-0.0475
CGTACATA	0.378

Sequence	PBM E-score
ATTTATAG	0.158
CGCTGTGC	-0.202
ACGTGTTA	0.434
ACGTAAGC	0.455
CAGCTGAC	0.0244
GGGGCGGA	-0.338
CATACGGC	-0.0208
ATGTCATC	0.389
AGAAGTGG	-0.19
GGACGTGA	0.181
AAATTGGA	0.0977
GCAGATGA	-0.0175
AAACGTAC	0.37
CCACGTTC	0.0509
ATGAATTC	0.0634
CCGCCCTC	-0.23
AAACGGGC	-0.131
CTTTGGAA	-0.0181
AAGTATCG	-0.0131
ACACGTCT	0.292
CCTAAGAG	-0.0999
AGGGCGAT	-0.0344
AGATGCAC	-0.0198
ATTCGTCC	0.119
GAGCAGAC	-0.0861

Sequence	PBM E-score
CAGGGAAG	-0.212
GCTAAGCC	-0.23
GGACCTCA	-0.0759
ACCACGTA	0.441
GCAACGAA	0.148
GAAATGGC	0.00268
AGGCGTCA	0.256
CCTGTTCA	-0.203
AGCTTTGC	-0.179
AAGATCGT	0.0795
AGGTGACA	0.118
AACGTCCC	-0.0499
AGCGTTAT	0.0494
ACGTACAC	0.444
GTCATATA	0.373
AAAATGAT	0.246
AAGGTATT	0.131
CCGACGGA	-0.237
CACCAATG	0.00918
ACGCCATA	0.393
CTCCGTAA	0.0488
ACAGGAGT	-0.0316
CTGACATA	0.266
ATCCTGTC	-0.0275
CACTGTCG	-0.11

Sequence	PBM E-score
ACGTTAGC	0.352
ATAAGAGA	0.0988
GTGCGTAA	0.418
GGTATTAC	0.204
GGTCTGGA	-0.25
AAGTAGGG	-0.0549
ATAACGGA	0.0991
AAGTTCTC	-0.203
CGCGTAAG	0.352
GTTTTGTA	0.262
AGTACGGC	-0.101
ACTGACGG	-0.104
CGAAACTC	-0.0389
ACGTACTA	0.426
AAGTAACT	0.153
AGTGACCA	-0.178
AGTAATCA	0.0126
ACAACGTG	0.218
AGTCACAC	-0.0301
ACGCGTCC	0.0182
GCAAGTCA	0.00337
ACGGTCTG	-0.0646
AATCATAC	0.253
GGACGTAA	0.426
GCGTAGAA	0.178

Sequence	PBM E-score
AACGTTAT	0.368
ACGCCCAG	-0.0834
CTGACGTC	0.482
AACGTACC	0.223
CTTACGCC	0.193
GATATGAC	0.326
CTCTAGGA	-0.335
AGAGATGG	-0.0345
GCAACCGC	-0.139
TGTCACAA	0.133
GGATTCTA	-0.0972
GTGTAATA	0.221
GCGCAACA	0.175
ACCTCCAA	-0.189
GGCCATCA	-0.165
GACACCAC	-0.0851
AAGTCCAA	0.0276
GTCGTCAA	0.239
AGCTTAGG	-0.198
CAGTATGC	-0.0805
ATCACCAA	0.0298
GTTGACGA	0.212
GTCACGGA	0.126
AAGACCTG	-0.147
GTTACGGA	0.0875

Sequence	PBM E-score
CGTTATTA	0.303
CACGTTCA	0.171
CCAGAGAC	-0.251
GTTGCGGA	0.0145
TGCGCGAA	0.169
GAAATTAC	0.323
ACCACGTC	0.363
CATACGCA	0.392
CGAAGAAG	0.0371
AAACGTCG	0.238
CTTAGTTC	0.0167
GTGGTTAA	0.205
AGGGCGAC	-0.2
GACGGGCA	-0.145
AGAACGTA	0.366
GCGCGTAA	0.336
GGCACGTA	0.395
CCGAGATC	-0.237
CTTCTCAA	-0.04
CCGTGACG	0.396
GACCTGGC	-0.297
ACACGTCA	0.489
GCCTAGAA	-0.121
GCAAGGCA	0.0267
GGTCGTGA	0.0516

Sequence	PBM E-score
TACGTTCA	0.374
GGTAATCA	0.0412
GGAGGCCC	-0.241
AAACACGT	0.413
CAGGCAGC	-0.349
ACTAGAGA	-0.0523
CGTGACGA	0.411
AACCACGA	-0.0344
CACGTCAG	0.462
AGATCGAA	0.0696
GCGCCACC	-0.291
ACGACGGA	0.0966
CAATAGCA	-0.132
ACGTTATG	0.419
CTCGTCAA	0.0618
CGTCAGGC	0.272
AGTACGAC	0.157
AGAGCGAT	-0.16
GCATAAAC	0.166
ATTATGTG	0.266
CGCGTACA	0.209
AACGCGTA	0.287
GTTGAGCA	0.0589
TCCGAACA	-0.124
AATGACCA	0.0136

Sequence	PBM E-score
ATACGTAA	0.491
GTACGTTA	0.395
CCGCGTCG	-0.127
CCATGACC	-0.0889
CGCGAACC	-0.0595
AGGTAAAT	0.131
ATAATAGC	0.0417
GACACGGC	-0.0578
AGGTTTAT	0.0336
ACTCAGCT	-0.174
GATACGTA	0.48
AATTTCAC	-0.0415
AGATTACT	0.201
CGTTCAAC	0.112
CGCCCTGC	-0.236
AGACGCAC	0.104
CGTGAGAA	0.117
TACGGCTA	-0.0295
GGACCCTA	-0.273
ACCTATAT	0.257
GGATGAAA	0.033
